# Records with an inconclusive call do not appear. Where a call stands in place of a potency, no number is given. Unmarked numbers belong to inactive results. Calls of active or inactive are those of the source. Calls come from the whole dose curve; as a rule, active = well fitted inhibition curve with a large enough effect; inconclusive = small, poorly fitted or top-dose-only effect; inactive = flat fitted curve, though single readings scatter.
# Tests used:
# [1] = qHTS profiling for inhibitors of Plasmodium falciparum proliferation (AID 504749); note: nearly all actives have a fitted effect of over 60% in size; details: P. falciparum in erythrocytes, SYBR Green DNA, 72 h
# Outline: (§1)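 Three-day growth assay of blood-stage parasites in erythrocytes (0.3% parasitemia, 2.5% hematocrit) at 37 C, 5% CO2, quantified by SYBR Green DNA staining after overnight detergent lysis.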
# 3D7 = assay: as above; details: P. falciparum in erythrocytes, SYBR Green DNA, 72 h; series mostly up to 28.7 µM
# Outline: as §1
# 7G8 = assay: as above; details: P. falciparum in erythrocytes, SYBR Green DNA, 72 h; series mostly up to 28.7 µM
# Outline: as §1
# AA1029 = assay: as above; details: P. falciparum in erythrocytes, SYBR Green DNA, 72 h; series mostly up to 28.7 µM
# Outline: as §1
# AS120 = assay: as above; details: P. falciparum in erythrocytes, SYBR Green DNA, 72 h; series mostly up to 28.7 µM
# Outline: as §1
# ATS189 = assay: as above; details: P. falciparum in erythrocytes, SYBR Green DNA, 72 h; series mostly up to 28.7 µM
# Outline: as §1
# ATS95 = assay: as above; details: P. falciparum in erythrocytes, SYBR Green DNA, 72 h; series mostly up to 28.7 µM
# Outline: as §1
# C2A = assay: as above; details: P. falciparum in erythrocytes, SYBR Green DNA, 72 h; series mostly up to 28.7 µM
# Outline: as §1
# CP185 = assay: as above; details: P. falciparum in erythrocytes, SYBR Green DNA, 72 h; series mostly up to 28.7 µM
# Outline: as §1
# CP191 = assay: as above; details: P. falciparum in erythrocytes, SYBR Green DNA, 72 h; series mostly up to 28.7 µM
# Outline: as §1
# CP192 = assay: as above; details: P. falciparum in erythrocytes, SYBR Green DNA, 72 h; series mostly up to 28.7 µM
# Outline: as §1
# CP194 = assay: as above; details: P. falciparum in erythrocytes, SYBR Green DNA, 72 h; series mostly up to 28.7 µM
# Outline: as §1
# CP201 = assay: as above; details: P. falciparum in erythrocytes, SYBR Green DNA, 72 h; series mostly up to 28.7 µM
# Outline: as §1
# CP203 = assay: as above; details: P. falciparum in erythrocytes, SYBR Green DNA, 72 h; series mostly up to 28.7 µM
# Outline: as §1
# CP211 = assay: as above; details: P. falciparum in erythrocytes, SYBR Green DNA, 72 h; series mostly up to 28.7 µM
# Outline: as §1
# CP215 = assay: as above; details: P. falciparum in erythrocytes, SYBR Green DNA, 72 h; series mostly up to 28.7 µM
# Outline: as §1
# CP217 = assay: as above; details: P. falciparum in erythrocytes, SYBR Green DNA, 72 h; series mostly up to 28.7 µM
# Outline: as §1
# CP237 = assay: as above; details: P. falciparum in erythrocytes, SYBR Green DNA, 72 h; series mostly up to 28.7 µM
# Outline: as §1
# CP238 = assay: as above; details: P. falciparum in erythrocytes, SYBR Green DNA, 72 h; series mostly up to 28.7 µM
# Outline: as §1
# CP247 = assay: as above; details: P. falciparum in erythrocytes, SYBR Green DNA, 72 h; series mostly up to 28.7 µM
# Outline: as §1
# [2] = at 28.7 µM (top of the series), parasite line A
# [3] = at 28.7 µM (top of the series), parasite line B
# Potency is the fitted concentration of half-maximal effect.
smiles,measurement,setting,value
CCN(CC)Cc1cc(Nc2ccnc3cc(Cl)ccc23)ccc1O,Potency,[1]; parasite line A,35.5 nM (active)
same,Potency,[1]; parasite line B,39.8 nM (active)
same,Potency,3D7,28.2 nM (active)
same,Potency,7G8,35.5 nM (active)
same,Potency,AA1029,63.1 nM (active)
same,Potency,AS120,44.7 nM (active)
same,Potency,ATS189,141 nM (active)
same,Potency,ATS95,63.1 nM (active)
same,Potency,C2A,56.2 nM (active)
same,Potency,CP185,63.1 nM (active)
same,Potency,CP191,39.8 nM (active)
same,Potency,CP192,161 nM (active)
same,Potency,CP194,128 nM (active)
same,Potency,CP201,90.7 nM (active)
same,Potency,CP203,144 nM (active)
same,Potency,CP211,64.2 nM (active)
same,Potency,CP215,128 nM (active)
same,Potency,CP217,112 nM (active)
same,Potency,CP237,35.5 nM (active)
same,Potency,CP238,89.1 nM (active)
same,Potency,CP247,100 nM (active)
CC1(C)S[C@@H]2[C@H](NC(=O)[C@@H](NC(=O)N3CCNC3=O)c3ccccc3)C(=O)N2[C@H]1C(=O)O,"activity, negative = inhibition","[1]; at 12.8 µM (top of the series), parasite line A",9.18%
same,"activity, negative = inhibition","[1]; at 12.8 µM (top of the series), parasite line B",-0.988%
same,Potency,3D7,inactive
same,Potency,7G8,inactive
same,Potency,AA1029,inactive
same,Potency,AS120,inactive
same,Potency,ATS189,inactive
same,Potency,ATS95,inactive
same,Potency,C2A,inactive
same,Potency,CP185,inactive
same,Potency,CP191,inactive
same,Potency,CP192,inactive
same,Potency,CP194,inactive
same,Potency,CP201,inactive
same,Potency,CP203,inactive
same,Potency,CP211,inactive
same,Potency,CP215,inactive
same,Potency,CP217,inactive
same,Potency,CP237,inactive
same,Potency,CP238,inactive
same,Potency,CP247,inactive
CC(O)CO (stereo not given),"activity, negative = inhibition",[1]; [2],8.15%
same,"activity, negative = inhibition",[1]; [3],7.84%
same,Potency,3D7,inactive
same,Potency,7G8,inactive
same,Potency,AA1029,inactive
same,Potency,AS120,inactive
same,Potency,ATS189,inactive
same,Potency,ATS95,inactive
same,Potency,C2A,inactive
same,Potency,CP185,inactive
same,Potency,CP191,inactive
same,Potency,CP192,inactive
same,Potency,CP194,inactive
same,Potency,CP201,inactive
same,Potency,CP203,inactive
same,Potency,CP211,inactive
same,Potency,CP215,inactive
same,Potency,CP217,inactive
same,Potency,CP237,inactive
same,Potency,CP238,inactive
same,Potency,CP247,inactive
CCCCCCC(O)C/C=C/CCCCCCCC(=O)O (stereo not given),"activity, negative = inhibition",[1]; [2],-1.16%
same,"activity, negative = inhibition",[1]; [3],3.04%
same,Potency,3D7,inactive
same,Potency,7G8,inactive
same,Potency,AA1029,inactive
same,Potency,AS120,inactive
same,Potency,ATS189,inactive
same,Potency,ATS95,inactive
same,Potency,C2A,inactive
same,Potency,CP185,inactive
same,Potency,CP191,inactive
same,Potency,CP192,inactive
same,Potency,CP194,inactive
same,Potency,CP201,inactive
same,Potency,CP203,inactive
same,Potency,CP215,inactive
same,Potency,CP217,inactive
same,Potency,CP237,inactive
same,Potency,CP238,inactive
same,Potency,CP247,inactive
CC(NNC(=O)c1ccccc1)c1ccccc1 (stereo not given),"activity, negative = inhibition",[1]; [2],2.16%
same,"activity, negative = inhibition",[1]; [3],14.7%
same,Potency,3D7,inactive
same,Potency,7G8,inactive
same,Potency,AA1029,inactive
same,Potency,AS120,inactive
same,Potency,ATS189,inactive
same,Potency,ATS95,inactive
same,Potency,C2A,inactive
same,Potency,CP185,inactive
same,Potency,CP191,inactive
same,Potency,CP192,inactive
same,Potency,CP194,inactive
same,Potency,CP201,inactive
same,Potency,CP211,inactive
same,Potency,CP215,inactive
same,Potency,CP217,inactive
same,Potency,CP237,inactive
same,Potency,CP238,inactive
same,Potency,CP247,inactive
CCOC(C)=O,"activity, negative = inhibition",[1]; [2],0.182%
same,"activity, negative = inhibition",[1]; [3],7.53%
same,Potency,3D7,inactive
same,Potency,7G8,inactive
same,Potency,AA1029,inactive
same,Potency,AS120,inactive
same,Potency,ATS189,inactive
same,Potency,ATS95,inactive
same,Potency,C2A,inactive
same,Potency,CP185,inactive
same,Potency,CP191,inactive
same,Potency,CP192,inactive
same,Potency,CP194,inactive
same,Potency,CP201,inactive
same,Potency,CP211,inactive
same,Potency,CP215,inactive
same,Potency,CP217,inactive
same,Potency,CP237,inactive
same,Potency,CP238,inactive
same,Potency,CP247,inactive
CO[C@H](C(=O)[C@@H](O)[C@@H](C)O)C1Cc2cc3cc(O[C@H]4C[C@@H](O[C@H]5C[C@@H](O)[C@H](O)[C@@H](C)O5)[C@@H](O)[C@@H](C)O4)c(C)c(O)c3c(O)c2C(=O)[C@H]1O[C@H]1C[C@@H](O[C@H]2C[C@@H](O[C@H]3C[C@](C)(O)[C@H](O)[C@@H](C)O3)[C@H](O)[C@@H](C)O2)[C@H](O)[C@@H](C)O1 (stereo not given in full),Potency,[1]; parasite line A,112 nM (active)
same,Potency,[1]; parasite line B,251 nM (active)
same,Potency,3D7,112 nM (active)
same,Potency,7G8,44.7 nM (active)
same,Potency,AA1029,112 nM (active)
same,Potency,AS120,141 nM (active)
same,Potency,ATS189,158 nM (active)
same,Potency,ATS95,126 nM (active)
same,Potency,C2A,224 nM (active)
same,Potency,CP185,199 nM (active)
same,Potency,CP191,178 nM (active)
same,Potency,CP192,2130 nM (active)
same,Potency,CP194,2690 nM (active)
same,Potency,CP201,2130 nM (active)
same,Potency,CP203,2690 nM (active)
same,Potency,CP211,2130 nM (active)
same,Potency,CP215,1690 nM (active)
same,Potency,CP217,224 nM (active)
same,Potency,CP237,112 nM (active)
same,Potency,CP238,178 nM (active)
same,Potency,CP247,355 nM (active)
CCCC(=O)Nc1ncnc2c1ncn2C1OC2COP(=O)(O)OC2C1OC(=O)CCC (stereo not given),"activity, negative = inhibition",[1]; [2],6.84%
same,"activity, negative = inhibition",[1]; [3],-4.45%
same,Potency,3D7,inactive
same,Potency,7G8,inactive
same,Potency,AA1029,inactive
same,Potency,AS120,inactive
same,Potency,ATS189,inactive
same,Potency,ATS95,inactive
same,Potency,C2A,inactive
same,Potency,CP185,inactive
same,Potency,CP191,inactive
same,Potency,CP192,inactive
same,Potency,CP194,inactive
same,Potency,CP201,inactive
same,Potency,CP211,inactive
same,Potency,CP215,inactive
same,Potency,CP217,inactive
same,Potency,CP237,inactive
same,Potency,CP238,inactive
same,Potency,CP247,inactive
CCCCCCCCCCCCCCCC(=O)OCC(COC(=O)CCCCCCCCCCCCCCC)OC(=O)CCCCCCCCCCCCCCC,"activity, negative = inhibition",[1]; [2],-0.409%
same,"activity, negative = inhibition",[1]; [3],9.45%
same,Potency,3D7,inactive
same,Potency,7G8,inactive
same,Potency,AA1029,inactive
same,Potency,AS120,inactive
same,Potency,ATS189,inactive
same,Potency,ATS95,inactive
same,Potency,C2A,inactive
same,Potency,CP185,inactive
same,Potency,CP191,inactive
same,Potency,CP192,inactive
same,Potency,CP194,inactive
same,Potency,CP201,inactive
same,Potency,CP211,inactive
same,Potency,CP215,inactive
same,Potency,CP217,inactive
same,Potency,CP237,inactive
same,Potency,CP238,inactive
same,Potency,CP247,inactive
CC1=C(/C=C/C(C)=C/C=C/C(C)=C/C=C/C=C(C)/C=C/C=C(C)/C=C/C2=C(C)CCCC2(C)C)C(C)(C)CCC1,"activity, negative = inhibition",[1]; [2],0.195%
same,"activity, negative = inhibition",[1]; [3],-0.801%
same,Potency,3D7,inactive
same,Potency,7G8,inactive
same,Potency,AA1029,inactive
same,Potency,AS120,inactive
same,Potency,ATS189,inactive
same,Potency,ATS95,inactive
same,Potency,C2A,inactive
same,Potency,CP185,inactive
same,Potency,CP191,inactive
same,Potency,CP192,inactive
same,Potency,CP194,inactive
same,Potency,CP201,inactive
same,Potency,CP203,inactive
same,Potency,CP211,inactive
same,Potency,CP215,inactive
same,Potency,CP217,inactive
same,Potency,CP237,inactive
same,Potency,CP238,inactive
same,Potency,CP247,inactive
